From PubChem
The list is not random: actives were taken first. Their share in the collection is about 10%.
HP1b chromo inh: HP1-beta chromodomain-methylated histone interaction inhibition. AlphaScreen HP1-beta / biotin-H3K9me3 peptide binding. Potency, µM (doses to about 114 µM), for inactives: at the highest dose activity change, negative = inhibition, usual class: inhibitors. 390,000 tested, 0.56% active; note: potency is the fitted concentration of half-maximal effect; nearly all actives have a fitted effect of over 70% in size
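Compound inhibition of the preformed complex between 50 nM HP1-beta and 50 nM biotinylated H3K9me3 peptide was read by AlphaScreen. Buffer was PBS pH 7.4 with 0.01% Tween-20. Incubations ran 30 min at room temperature, with 10 ug/mL donor/acceptor beads.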
JMJD2A Tudor inh: inhibitors of human JMJD2A Tudor domain; Potency, µM (highest dose often 114 µM), inactives show at the top dose activity change, negative = inhibition, hits mostly inhibitors; AlphaScreen JMJD2A-Tudor / H3K4me3 peptide binding; AID 504339; 390,000 tested, 4.4% active; note: potency is the fitted concentration of half-maximal effect; % is set by controls: 0 for no effect and ±100 for the full control effect; nearly all actives have a fitted effect of over 50% in size
BAZ2B inh: blocks human BAZ2B | Q9UIF8 | AlphaScreen BAZ2B-H3K14Ac peptide displacement | Potency, µM (titrated, usually from 114 µM), for the others: at the highest dose activity change, negative = inhibition, hits mostly inhibitors | 360,000 tested, 4.4% active; note: potency is the fitted concentration of half-maximal effect; % is set by controls: 0 for no effect and ±100 for the full control effect; nearly all actives have a fitted effect of over 60% in size
Target sequence (Q9UIF8 whole entry, looked up): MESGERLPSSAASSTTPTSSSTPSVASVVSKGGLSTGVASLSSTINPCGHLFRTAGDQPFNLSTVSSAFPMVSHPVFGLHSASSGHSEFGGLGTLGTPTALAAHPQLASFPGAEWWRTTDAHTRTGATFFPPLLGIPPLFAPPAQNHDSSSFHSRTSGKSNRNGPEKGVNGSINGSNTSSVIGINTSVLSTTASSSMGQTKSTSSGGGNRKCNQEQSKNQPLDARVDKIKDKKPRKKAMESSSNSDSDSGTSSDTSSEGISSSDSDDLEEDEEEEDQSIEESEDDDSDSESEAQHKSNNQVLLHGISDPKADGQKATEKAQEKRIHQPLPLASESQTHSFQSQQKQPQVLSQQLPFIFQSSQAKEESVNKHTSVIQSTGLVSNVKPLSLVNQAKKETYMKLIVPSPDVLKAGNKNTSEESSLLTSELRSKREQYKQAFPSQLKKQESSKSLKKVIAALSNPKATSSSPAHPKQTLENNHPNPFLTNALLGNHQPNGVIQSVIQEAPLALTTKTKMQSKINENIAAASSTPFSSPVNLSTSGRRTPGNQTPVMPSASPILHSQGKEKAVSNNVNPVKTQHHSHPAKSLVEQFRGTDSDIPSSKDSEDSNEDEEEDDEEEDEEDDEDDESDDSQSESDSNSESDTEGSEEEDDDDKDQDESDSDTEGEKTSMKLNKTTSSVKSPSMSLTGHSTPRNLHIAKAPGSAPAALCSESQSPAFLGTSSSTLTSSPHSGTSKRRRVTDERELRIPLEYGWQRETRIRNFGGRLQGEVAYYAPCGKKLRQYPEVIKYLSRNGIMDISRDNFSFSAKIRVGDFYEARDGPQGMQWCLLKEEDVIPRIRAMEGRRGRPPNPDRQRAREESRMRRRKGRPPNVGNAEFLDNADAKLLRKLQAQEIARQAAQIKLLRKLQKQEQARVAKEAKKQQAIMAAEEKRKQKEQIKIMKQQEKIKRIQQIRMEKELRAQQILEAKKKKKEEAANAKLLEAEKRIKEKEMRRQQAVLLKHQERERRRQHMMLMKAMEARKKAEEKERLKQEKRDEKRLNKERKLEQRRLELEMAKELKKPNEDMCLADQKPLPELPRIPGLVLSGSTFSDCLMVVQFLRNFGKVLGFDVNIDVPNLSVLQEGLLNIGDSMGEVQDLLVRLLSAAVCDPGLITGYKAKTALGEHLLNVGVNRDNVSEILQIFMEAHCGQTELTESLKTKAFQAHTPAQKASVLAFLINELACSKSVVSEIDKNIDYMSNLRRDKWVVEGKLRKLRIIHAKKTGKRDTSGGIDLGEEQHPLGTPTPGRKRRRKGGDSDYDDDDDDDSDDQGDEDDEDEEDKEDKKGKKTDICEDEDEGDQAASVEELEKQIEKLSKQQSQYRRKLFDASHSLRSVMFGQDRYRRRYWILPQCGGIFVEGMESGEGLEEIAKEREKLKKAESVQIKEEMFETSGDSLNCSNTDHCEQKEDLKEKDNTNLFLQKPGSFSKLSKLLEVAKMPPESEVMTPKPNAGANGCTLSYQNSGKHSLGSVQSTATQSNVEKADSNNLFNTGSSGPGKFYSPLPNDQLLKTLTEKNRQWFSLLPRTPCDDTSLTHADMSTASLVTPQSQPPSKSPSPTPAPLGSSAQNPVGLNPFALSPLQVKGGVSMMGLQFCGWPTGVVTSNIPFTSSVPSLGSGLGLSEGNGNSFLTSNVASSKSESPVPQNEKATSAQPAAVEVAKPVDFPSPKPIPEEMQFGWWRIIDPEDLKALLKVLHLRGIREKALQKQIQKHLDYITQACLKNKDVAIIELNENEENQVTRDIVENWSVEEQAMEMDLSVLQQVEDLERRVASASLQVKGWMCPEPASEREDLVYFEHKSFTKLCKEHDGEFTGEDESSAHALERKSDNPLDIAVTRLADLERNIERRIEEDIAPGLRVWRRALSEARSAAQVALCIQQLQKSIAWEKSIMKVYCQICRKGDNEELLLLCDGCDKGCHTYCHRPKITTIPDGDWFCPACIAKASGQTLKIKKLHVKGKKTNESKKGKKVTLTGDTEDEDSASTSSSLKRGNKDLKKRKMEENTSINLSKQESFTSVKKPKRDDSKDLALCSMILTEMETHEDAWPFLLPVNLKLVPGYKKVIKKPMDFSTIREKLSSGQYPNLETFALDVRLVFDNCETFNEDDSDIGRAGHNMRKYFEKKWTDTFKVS
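Compounds, titrated to a top concentration of 110 uM, were incubated 30 min at room temperature with preformed BAZ2B/acetyl-K14 H3 peptide complex (50 nM each). Proximity signal was measured by AlphaScreen after 20 min with beads.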
G9a inh-1: G9a (human) methyltransferase inhibition. Q96KQ7. G9a H3K9 monomethylation, AlphaScreen, 2 h. Potency, µM (series often up to 102 µM), inactives show top-dose activity, negative = inhibition, most hits filed as inhibitors. 350,000 tested, 8.8% active. AID 504332; note: potency is the fitted concentration of half-maximal effect; % is set by controls: 0 for no effect and ±100 for the full control effect; nearly all actives have a fitted effect of over 75% in size
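Signal arises when biotinylated H3K9 peptide, once monomethylated, bridges streptavidin donor and antibody-captured acceptor beads. Enzyme at 20 nM was preincubated 15 min with test compounds; peptide 500 nM and SAM 20 uM then reacted for 2 h.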
GLS inhibitor: blocks human kidney-isoform glutaminase activity; O94925; GLS enzymatic activity, qHTS titration; Potency, µM (titrated, usually from 45.5 µM), without a hit: top-dose activity change, negative = inhibition, hits mostly inhibitors; 410,000 tested, 0.21% active; note: potency is the fitted concentration of half-maximal effect; % is set by controls: 0 for no effect and ±100 for the full control effect
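Human kidney-isoform GLS in 45 mM KH2PO4 pH 8.2, 0.02% Tween-20, with compound, started with 1mM L-Glutamine (added stock). Glutamate oxidase/HRP/Amplex red coupled fluorescence read at start and after 30 min at RT.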
JMJD2E inh: confirmation of inhibitors of human JMJD2E demethylase. shares compounds with JMJD2A Tudor inh. Recombinant JMJD2E, FDH-coupled NADH fluorescence (FDH is formaldehyde dehydrogenase). Potency, µM (series often up to 56.8 µM), for inactives: at the highest dose activity change, negative = inhibition, most hits filed as inhibitors. 140 tested, 93% active
FDH inh: blocks Pseudomonas putida formaldehyde dehydrogenase, flagging JMJD2E artifacts; shares compounds with JMJD2A Tudor inh; FDH enzyme assay, NADH fluorescence kinetic; Potency, µM (series often up to 56.7 µM), inactives show at the top dose activity, negative = inhibition, usual class: inhibitors; AID 2680; 140 tested, 10% active
G9a inh-2: inhibits human G9a histone lysine methyltransferase, hit confirmation; shares compounds with JMJD2A Tudor inh; G9a H3K9 monomethylation, AlphaScreen, 2 h; Potency, µM, usual class: inhibitors; 370 tested, 89% active; note: potency is the fitted concentration of half-maximal effect; nearly all actives have a fitted effect of over 65% in size
RGS4 confirm: confirmation of human RGS4 inhibitors; shares compounds with JMJD2A Tudor inh; RGS4 GAP activity, Transcreener GDP fluorescence polarization; Potency, µM, hits mostly inhibitors; 25 tested, 80% active; AID 602388
Active calls of the source: *; ? = inconclusive; . = no result shown; [ ] = another dose, or the depositor's remark. Calls come from the whole dose curve; as a rule, active = well fitted curve in the direction sought with a large enough effect; inconclusive = small, poorly fitted or top-dose-only effect, or another doubt; inactive = no such curve, though single readings can be large; an effect the other way counts as inactive or inconclusive.

SMILES	HP1b chromo inh	JMJD2A Tudor inh	BAZ2B inh	G9a inh-1	GLS inhibitor	G9a inh-2	others
c1cncc(-c2nc(-c3ccco3)cs2)c1	6%	?	?	?	5%	10*
C=CCn1c(SCC(N)=O)nnc1-c1cccc(Br)c1	29%	-20%	0%	-2%	-2%	.
Cc1cc2n(n1)SC(Nc1cccc3ccccc13)N2 (centres undefined)	-6%	50µM*	-2%	0.63µM*	-1%	0.71*
O=C(Nc1cccc(C(F)(F)F)c1)c1cc2ncc(Br)cn2n1	19%	-17%	?	1%[59 µM]	-25%	.
O=C(CN1CCN(c2ccc(F)cc2)CC1)N1CCC(Cc2ccccc2)CC1	?	11µM*	35µM*	?	55%	16*
COc1ccc(Cl)cc1NC(=O)c1c(NCc2cccnc2)sc2c1CCCC2	0%	?	?	?	-20%	1.8*
COc1ccc(N=Nc2c(N)n[nH]c2N)cc1	1%	?	?	.	0%	.
CS(=O)(=O)N1CCN(c2ccc(NC(=O)c3ccc([N+](=O)[O-])o3)cc2)CC1	65%	0%	0%	?	2%	.
CN(C)c1ccc(NC(=O)COC(=O)CCC(=O)c2ccc(F)cc2)cc1	-2%	?	?	2.5µM*	24%	7.1*
NC(=O)c1ccc(-n2nnnc2SCC(=O)c2ccc(O)c(O)c2)cc1	-10%	?	?	11µM*	-29%	.	JMJD2E inh=7.9µM*;FDH inh=-26%
CCCn1c2ccccc2c2nnc(SCC(=O)Nc3c(C)n(C)n(-c4ccccc4)c3=O)nc21	11%	-5%	5%	-9%	-2%	.
CCN(CC)c1ccc(NC(=O)CN2CCN(CC(=O)Nc3ccccc3F)CC2)cc1	-28%	?	?	?	38%	6.3*
Fc1ccc(/C=N/Nc2nn[nH]n2)cc1	50%	-18%	?	3%	-1%	.
CCCN(CCC)C(C(=O)Nc1cccc(OC)c1)c1ccccc1 (centres undefined)	49%	-1%	15%	-2%	5%	.
CCc1cccc(C)c1NC(=O)c1cccc(N(C)C)c1	9%	-15%	89µM*	?	37%	8.9*
O=C(CSc1nnc2c(n1)[nH]c1ccccc12)Nc1ccc2c(c1)OCO2	-1%	-19%	-33%	1.8µM*	0%	1.6*
COC(=O)c1cc(NCc2ccc3c(c2)OCO3)ccc1N1CCOCC1	-9%	?	?	?	25%	13*
Cc1c(C(=O)N2CCN(c3ncccn3)CC2)oc2ccc(F)cc12	-5%	-17%	.	.	0%	.
O=C(NC1CCCCC1)N1CCCCCC1	16%	-3%	-5%	-7%	3%	.
CCN(Cc1ccccc1)Cc1c(O)ccc2c(=O)c(-c3ccccc3)c(C(F)(F)F)oc12	86%	3%	-6%	?	4%	45*
CCc1cccc(CC)c1NC(=S)N1CCn2cccc2C1c1cccnc1 (centres undefined)	0%	-24%	?	?	-7%	.
CN1CCC(N(C)CC(=O)Nc2cccc(Oc3ccccc3)c2)CC1	-18%	6.3µM*	50µM*	?	-5%	?
COc1ccccc1-c1nccc(NCc2cnc(C)cn2)n1	.	.	.	.	.	.	RGS4 confirm=27*
COc1ccc(N2CCN(c3nc(NC(C)(C)C)nc(N4CCCCC4)n3)CC2)cc1	?	?	3.2µM*	?	15%	13*
COc1ccc(S(=O)(=O)N2CCN(CC(=O)NCCc3cccs3)CC2)cc1	32%	-7%	9%	?	-13%	?
SMILES	HP1b chromo inh	JMJD2A Tudor inh	BAZ2B inh	G9a inh-1	GLS inhibitor	G9a inh-2	others
COCc1cc(CN2CCCC2)c(O)c2ncccc12	27%	8.9µM*	3.2µM*	?	10%	.	JMJD2E inh=7.9µM*;FDH inh=-25%
Cc1cc2cc(C(c3nnnn3Cc3ccco3)N3CCc4ccccc43)c(=O)[nH]c2cc1C (centres undefined)	-19%	?	?	11µM*	14%	.	RGS4 confirm=6.7*
CCOC(=O)N1CCc2c(sc(NCc3cccs3)c2C(=O)Nc2ccc(OC)cc2OC)C1	-19%	3.2µM*	?	2.8µM*	4%	3.6*
Cc1nnc(C)n1/N=C/c1cccs1	27%	-18%	7%	-37%[0.0925 µM]	3%	.
CCOC(=O)C1CCN(C(=O)COC(=O)c2ccc3[nH]c4c(c3c2)CCCC4)CC1	-24%	?	?	5%[2.33 µM]	-4%	.
CCCOc1ccc(C(=O)Nc2ccc(N(C)C)cc2)cc1	12%	-27%	-30%	?	2%	1*
Oc1c(C(Nc2nccs2)c2ccc(C(F)(F)F)cc2)ccc2cccnc12 (centres undefined)	10%	45µM*	10%	-6%	-23%	.	JMJD2E inh=22µM*;FDH inh=-26%
Oc1ccc(NCc2ccccc2OCc2ccccc2)cc1	?	56µM*	28µM*	1.8µM*	?	5.8*
COc1ccc(OC)c(Nc2nc(=O)c3cccnc3s2)c1	?	18µM*	56µM*	0.56µM*	?	0.45*
CC(C(C(=O)N1CCCCC1)N1CCCCC1)N1CCCCC1 (centres undefined)	7%[57 µM]	-3%	.	.	-3%	.
COCCCn1c(C(=O)N2CCOCC2)cc2c(=O)n3ccccc3nc21	26%	-2%	-9%	49%	11%	.
c1ccc2c(NC3CC3)nc(-c3ccoc3)nc2c1	.	.	.	4%[0.501 µM]	.	.	RGS4 confirm=?
COc1cccc(Nc2nnc(SCC3CCCCO3)s2)c1 (centres undefined)	28%	-12%	-10%	-9%	13%	.
COc1ccc(CNC(=O)CCN2C(=O)c3ccncc3C2=O)cc1OC	29%	0%	2%	-25%[12.7 µM]	27%	.
CN(C)c1ccc(NC(=O)CCCc2ccccc2)cc1	?	?	45µM*	1.3µM*	2%	2.5*
